Measurements taken from PMC7862700, “An all-to-all approach to the identification of sequence-specific readers for epigenetic DNA modifications on cytosine”.

Key:
Test in all cases: DAPPL (digital affinity profiling via proximity ligation, sequencing); 10 mM Tris-HCl pH 7.5, 50 mM NaCl, 1 mM DTT, 4% glycerol, room temperature, 30 min; GST-TFs on glutathione beads, 16-mer random dsDNA library, 0.1% formaldehyde crosslink after washing; high values mean tight binding
FEV = biological target: T1, FEV (Homo sapiens, UniProt Q99581 1-238); conditions: protein: recombinant; tags: N-terminal GST; dsDNA, one strand shown
T1 sequence: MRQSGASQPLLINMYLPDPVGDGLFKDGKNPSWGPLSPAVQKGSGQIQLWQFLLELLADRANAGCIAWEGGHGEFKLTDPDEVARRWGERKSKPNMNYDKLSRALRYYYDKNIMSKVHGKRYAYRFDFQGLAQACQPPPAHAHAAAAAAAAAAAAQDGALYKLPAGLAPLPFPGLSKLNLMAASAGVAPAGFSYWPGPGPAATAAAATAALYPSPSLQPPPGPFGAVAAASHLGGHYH
Method in brief: (§1)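 In yeast, human transcription factors were expressed with a GST fusion, then pulled down on glutathione beads and given DNA barcodes. Pooled with a tag-only sample, they were exposed to 200 nmole of a 16-mer random double-stranded DNA library (Tris/NaCl/DTT/glycerol buffer, room temperature, 30 min), washed, crosslinked with 0.1% formaldehyde, proximity-ligated using BsaI/T4 ligase for 1 h at 37 °C, PCR-amplified and read on an Illumina NextSeq500. Each hexamer's frequency of reads for a factor, divided by the matching frequency for the tag-only sample, gives the binding signal.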

ETV5 = ETV5 (Homo sapiens, UniProt P41161 1-510); conditions: protein: recombinant; tags: N-terminal GST; dsDNA, one strand shown
Method in brief: as §1

HSF1 = HSF1 (Homo sapiens, UniProt Q00613 1-529); conditions: protein: recombinant; tags: N-terminal GST; chain copies: 3; dsDNA, one strand shown
Method in brief: as §1

SPIC = biological target: T2, SPIC (Homo sapiens, UniProt Q8N5J4 1-248); conditions: protein: recombinant; tags: N-terminal GST; dsDNA, one strand shown
T2 sequence: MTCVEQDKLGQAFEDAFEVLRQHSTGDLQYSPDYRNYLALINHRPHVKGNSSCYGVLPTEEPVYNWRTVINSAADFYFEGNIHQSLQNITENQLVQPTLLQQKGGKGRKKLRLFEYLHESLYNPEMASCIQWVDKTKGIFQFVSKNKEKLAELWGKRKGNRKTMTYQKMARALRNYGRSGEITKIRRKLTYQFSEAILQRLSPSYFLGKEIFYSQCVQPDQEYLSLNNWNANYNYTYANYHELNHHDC
Method in brief: as §1

ELF4 = ELF4 (Homo sapiens, UniProt Q99607 1-663); conditions: protein: recombinant; tags: N-terminal GST; dsDNA, one strand shown
Method in brief: as §1

ELK4 = biological target: T3, ELK4 (Homo sapiens, UniProt P28324-2 1-405); conditions: protein: recombinant; tags: N-terminal GST; dsDNA, one strand shown
T3 sequence: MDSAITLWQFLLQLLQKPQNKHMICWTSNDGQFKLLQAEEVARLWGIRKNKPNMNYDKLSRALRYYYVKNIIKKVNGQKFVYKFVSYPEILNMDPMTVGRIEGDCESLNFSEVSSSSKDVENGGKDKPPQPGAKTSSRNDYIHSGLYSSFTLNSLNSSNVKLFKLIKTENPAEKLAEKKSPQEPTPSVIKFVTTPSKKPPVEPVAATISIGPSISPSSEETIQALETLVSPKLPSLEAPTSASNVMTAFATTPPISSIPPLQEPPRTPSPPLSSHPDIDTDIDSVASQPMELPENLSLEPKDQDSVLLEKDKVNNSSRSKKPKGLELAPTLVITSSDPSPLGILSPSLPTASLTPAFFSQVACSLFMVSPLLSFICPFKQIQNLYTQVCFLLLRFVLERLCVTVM
Method in brief: as §1

ETV2 = biological target: T4, ETV2 (Homo sapiens, UniProt O00321 1-342); conditions: protein: recombinant; tags: N-terminal GST; dsDNA, one strand shown
T4 sequence: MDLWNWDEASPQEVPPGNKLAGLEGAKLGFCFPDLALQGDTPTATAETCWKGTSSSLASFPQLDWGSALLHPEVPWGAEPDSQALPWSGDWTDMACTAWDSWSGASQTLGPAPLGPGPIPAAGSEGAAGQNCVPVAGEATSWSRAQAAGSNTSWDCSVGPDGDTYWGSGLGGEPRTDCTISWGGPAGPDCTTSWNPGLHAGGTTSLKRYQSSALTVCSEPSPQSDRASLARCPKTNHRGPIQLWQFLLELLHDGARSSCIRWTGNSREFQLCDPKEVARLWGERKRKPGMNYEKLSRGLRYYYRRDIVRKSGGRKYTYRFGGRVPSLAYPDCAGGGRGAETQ
Method in brief: as §1

ELF3 = biological target: T5, ELF3 (Homo sapiens, UniProt P78545 1-371); conditions: protein: recombinant; tags: N-terminal GST; dsDNA, one strand shown
T5 sequence: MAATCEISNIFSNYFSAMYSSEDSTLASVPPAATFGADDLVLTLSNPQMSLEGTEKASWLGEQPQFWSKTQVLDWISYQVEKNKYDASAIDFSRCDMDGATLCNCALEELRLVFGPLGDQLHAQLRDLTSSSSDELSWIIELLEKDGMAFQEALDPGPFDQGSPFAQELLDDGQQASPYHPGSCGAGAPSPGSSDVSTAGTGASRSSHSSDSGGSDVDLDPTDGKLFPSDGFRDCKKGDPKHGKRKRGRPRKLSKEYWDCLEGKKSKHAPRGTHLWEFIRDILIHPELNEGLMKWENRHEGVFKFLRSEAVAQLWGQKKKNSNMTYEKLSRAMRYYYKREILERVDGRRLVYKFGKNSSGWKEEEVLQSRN
Method in brief: as §1

CRX = CRX (Homo sapiens, UniProt O43186 1-299); conditions: protein: recombinant; tags: N-terminal GST; dsDNA, one strand shown
Method in brief: as §1

ETV1 = ETV1 (Homo sapiens, UniProt P50549 1-477); conditions: protein: recombinant; tags: N-terminal GST; dsDNA, one strand shown
Method in brief: as §1

ERF = biological target: T6, ERF (Homo sapiens, UniProt P50548 1-548); conditions: protein: recombinant; tags: N-terminal GST; dsDNA, one strand shown
T6 sequence: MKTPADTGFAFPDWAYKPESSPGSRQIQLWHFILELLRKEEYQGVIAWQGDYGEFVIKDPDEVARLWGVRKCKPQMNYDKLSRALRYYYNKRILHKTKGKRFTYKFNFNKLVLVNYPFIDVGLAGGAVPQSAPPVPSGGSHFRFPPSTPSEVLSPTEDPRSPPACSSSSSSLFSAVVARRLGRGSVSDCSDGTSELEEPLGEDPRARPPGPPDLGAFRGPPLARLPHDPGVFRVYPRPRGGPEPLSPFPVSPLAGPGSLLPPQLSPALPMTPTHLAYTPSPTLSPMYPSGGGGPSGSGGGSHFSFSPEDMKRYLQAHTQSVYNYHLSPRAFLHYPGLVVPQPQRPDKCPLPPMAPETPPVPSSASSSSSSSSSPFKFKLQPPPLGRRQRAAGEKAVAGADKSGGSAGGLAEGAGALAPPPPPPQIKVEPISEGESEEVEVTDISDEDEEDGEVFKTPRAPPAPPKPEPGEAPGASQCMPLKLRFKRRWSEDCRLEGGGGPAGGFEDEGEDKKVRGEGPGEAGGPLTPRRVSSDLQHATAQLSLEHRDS
Method in brief: as §1

ETV3L = biological target: T7, ETV3L (Homo sapiens, UniProt Q6ZN32 1-361); conditions: protein: recombinant; tags: N-terminal GST; dsDNA, one strand shown
T7 sequence: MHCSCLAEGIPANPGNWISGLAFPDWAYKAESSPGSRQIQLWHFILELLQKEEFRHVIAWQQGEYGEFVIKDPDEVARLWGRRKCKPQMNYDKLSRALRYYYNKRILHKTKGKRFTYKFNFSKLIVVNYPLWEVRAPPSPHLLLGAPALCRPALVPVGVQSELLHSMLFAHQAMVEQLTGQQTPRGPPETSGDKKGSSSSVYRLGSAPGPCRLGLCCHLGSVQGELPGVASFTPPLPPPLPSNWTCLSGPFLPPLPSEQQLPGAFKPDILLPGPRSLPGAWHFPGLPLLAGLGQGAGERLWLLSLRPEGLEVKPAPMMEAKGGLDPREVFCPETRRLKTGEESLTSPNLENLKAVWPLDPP
Method in brief: as §1

ETS2 = biological target: T8, ETS2 (Homo sapiens, UniProt P15036 1-469); conditions: protein: recombinant; tags: N-terminal GST; dsDNA, one strand shown
T8 sequence: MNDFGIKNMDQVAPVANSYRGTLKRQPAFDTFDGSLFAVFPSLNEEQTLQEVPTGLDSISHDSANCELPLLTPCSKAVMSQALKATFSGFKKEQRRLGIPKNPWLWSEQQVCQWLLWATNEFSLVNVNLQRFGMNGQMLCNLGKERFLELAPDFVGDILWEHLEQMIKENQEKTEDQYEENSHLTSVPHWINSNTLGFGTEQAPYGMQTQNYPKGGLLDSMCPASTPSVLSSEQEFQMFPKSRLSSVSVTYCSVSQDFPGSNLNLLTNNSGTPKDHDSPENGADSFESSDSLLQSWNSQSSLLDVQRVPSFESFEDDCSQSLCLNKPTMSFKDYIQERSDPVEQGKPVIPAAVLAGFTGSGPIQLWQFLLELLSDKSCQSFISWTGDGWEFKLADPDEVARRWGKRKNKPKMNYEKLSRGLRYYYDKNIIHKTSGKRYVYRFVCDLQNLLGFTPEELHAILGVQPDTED
Method in brief: as §1

SPDEF = biological target: T9, SPDEF (Homo sapiens, UniProt O95238 1-335); conditions: protein: recombinant; tags: N-terminal GST; dsDNA, one strand shown
T9 sequence: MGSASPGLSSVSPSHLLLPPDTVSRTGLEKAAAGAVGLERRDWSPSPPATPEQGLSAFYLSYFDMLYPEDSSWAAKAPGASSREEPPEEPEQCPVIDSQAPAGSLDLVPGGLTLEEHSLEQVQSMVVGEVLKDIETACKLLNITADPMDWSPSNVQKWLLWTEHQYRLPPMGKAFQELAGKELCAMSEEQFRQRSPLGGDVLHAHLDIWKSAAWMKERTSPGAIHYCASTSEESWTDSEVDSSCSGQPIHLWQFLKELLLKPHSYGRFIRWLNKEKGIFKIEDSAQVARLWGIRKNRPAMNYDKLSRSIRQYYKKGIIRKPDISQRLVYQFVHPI
Method in brief: as §1

ETV7 = biological target: T10, ETV7 (Homo sapiens, UniProt Q9Y603 1-341); conditions: protein: recombinant; tags: N-terminal GST; dsDNA, one strand shown
T10 sequence: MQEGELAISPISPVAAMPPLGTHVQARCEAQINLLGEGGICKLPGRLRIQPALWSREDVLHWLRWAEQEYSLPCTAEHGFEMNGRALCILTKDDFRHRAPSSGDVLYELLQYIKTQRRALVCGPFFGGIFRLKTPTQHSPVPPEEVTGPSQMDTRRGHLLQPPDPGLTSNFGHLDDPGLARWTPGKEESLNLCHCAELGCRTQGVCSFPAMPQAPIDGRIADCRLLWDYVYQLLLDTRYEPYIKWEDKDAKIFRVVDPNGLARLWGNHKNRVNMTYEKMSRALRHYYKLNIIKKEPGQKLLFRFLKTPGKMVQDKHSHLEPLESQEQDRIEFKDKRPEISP
Method in brief: as §1

ELF5 = biological target: T11, ELF5 (Homo sapiens, UniProt Q9UKW6-2 1-255); conditions: protein: recombinant; tags: N-terminal GST; dsDNA, one strand shown
T11 sequence: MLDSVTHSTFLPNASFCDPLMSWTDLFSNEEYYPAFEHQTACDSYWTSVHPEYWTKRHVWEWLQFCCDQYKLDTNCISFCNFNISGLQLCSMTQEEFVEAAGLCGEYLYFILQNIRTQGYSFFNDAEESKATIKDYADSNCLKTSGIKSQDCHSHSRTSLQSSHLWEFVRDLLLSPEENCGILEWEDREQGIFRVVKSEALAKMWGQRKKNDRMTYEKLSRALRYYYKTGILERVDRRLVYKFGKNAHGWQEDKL
Method in brief: as §1

ETV3 = biological target: T12, ETV3 (Homo sapiens, UniProt P41162-2 1-143); conditions: protein: recombinant; tags: N-terminal GST; dsDNA, one strand shown
T12 sequence: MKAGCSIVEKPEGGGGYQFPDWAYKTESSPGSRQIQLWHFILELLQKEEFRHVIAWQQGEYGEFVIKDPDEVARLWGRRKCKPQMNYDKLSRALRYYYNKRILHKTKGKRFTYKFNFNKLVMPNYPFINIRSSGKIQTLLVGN
Method in brief: as §1

ETV6 = ETV6 (Homo sapiens, UniProt P41212 1-452); conditions: protein: recombinant; tags: N-terminal GST; dsDNA, one strand shown
Method in brief: as §1

Sequence of HSF1 (Q00613 whole entry): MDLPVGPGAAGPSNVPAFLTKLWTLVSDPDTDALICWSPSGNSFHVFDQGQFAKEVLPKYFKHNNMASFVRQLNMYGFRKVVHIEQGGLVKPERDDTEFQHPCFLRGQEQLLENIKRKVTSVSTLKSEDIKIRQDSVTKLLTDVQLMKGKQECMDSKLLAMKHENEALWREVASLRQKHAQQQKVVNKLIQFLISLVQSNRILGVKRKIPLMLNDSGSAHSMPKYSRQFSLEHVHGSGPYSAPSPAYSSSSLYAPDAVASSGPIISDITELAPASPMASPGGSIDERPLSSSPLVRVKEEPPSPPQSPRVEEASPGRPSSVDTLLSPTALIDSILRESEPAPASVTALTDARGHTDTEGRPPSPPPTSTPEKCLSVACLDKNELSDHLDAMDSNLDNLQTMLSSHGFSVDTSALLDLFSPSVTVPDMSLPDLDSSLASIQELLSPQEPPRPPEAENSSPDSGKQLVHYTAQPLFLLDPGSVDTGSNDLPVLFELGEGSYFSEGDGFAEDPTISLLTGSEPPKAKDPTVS
Sequence of ETV1 (P50549 whole entry): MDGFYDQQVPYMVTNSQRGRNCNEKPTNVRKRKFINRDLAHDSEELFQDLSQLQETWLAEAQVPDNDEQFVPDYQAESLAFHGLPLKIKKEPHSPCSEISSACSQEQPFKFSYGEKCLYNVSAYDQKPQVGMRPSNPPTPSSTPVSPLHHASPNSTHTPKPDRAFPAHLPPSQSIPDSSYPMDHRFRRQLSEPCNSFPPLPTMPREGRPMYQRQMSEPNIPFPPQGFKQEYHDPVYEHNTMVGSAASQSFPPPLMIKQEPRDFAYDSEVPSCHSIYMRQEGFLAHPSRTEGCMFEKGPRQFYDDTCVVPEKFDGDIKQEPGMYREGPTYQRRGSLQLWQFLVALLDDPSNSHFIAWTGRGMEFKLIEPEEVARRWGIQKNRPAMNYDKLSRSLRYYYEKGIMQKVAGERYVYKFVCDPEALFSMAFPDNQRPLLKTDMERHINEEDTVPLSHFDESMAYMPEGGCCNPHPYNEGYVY
Sequence of CRX (O43186 whole entry): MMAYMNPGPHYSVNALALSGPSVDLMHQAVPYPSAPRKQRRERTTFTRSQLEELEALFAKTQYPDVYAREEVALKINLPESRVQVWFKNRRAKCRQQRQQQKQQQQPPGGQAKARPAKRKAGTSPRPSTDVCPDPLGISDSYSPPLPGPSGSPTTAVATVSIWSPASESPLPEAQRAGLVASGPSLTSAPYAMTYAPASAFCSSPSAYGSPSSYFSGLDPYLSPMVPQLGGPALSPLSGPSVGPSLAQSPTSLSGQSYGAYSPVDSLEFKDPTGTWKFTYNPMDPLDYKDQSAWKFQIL
Sequence of ETV6 (P41212 whole entry): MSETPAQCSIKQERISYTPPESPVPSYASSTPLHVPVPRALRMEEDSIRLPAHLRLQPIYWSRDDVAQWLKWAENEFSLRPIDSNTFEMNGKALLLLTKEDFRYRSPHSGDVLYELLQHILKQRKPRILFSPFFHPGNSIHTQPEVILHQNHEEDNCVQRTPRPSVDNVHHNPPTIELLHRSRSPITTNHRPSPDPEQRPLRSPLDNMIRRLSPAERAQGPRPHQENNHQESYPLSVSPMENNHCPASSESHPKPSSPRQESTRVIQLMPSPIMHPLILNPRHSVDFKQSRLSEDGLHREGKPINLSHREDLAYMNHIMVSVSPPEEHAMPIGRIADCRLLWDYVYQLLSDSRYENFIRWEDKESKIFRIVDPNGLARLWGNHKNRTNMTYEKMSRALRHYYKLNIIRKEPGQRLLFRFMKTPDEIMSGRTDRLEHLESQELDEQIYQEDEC
Sequence of ELF4 (Q99607 whole entry): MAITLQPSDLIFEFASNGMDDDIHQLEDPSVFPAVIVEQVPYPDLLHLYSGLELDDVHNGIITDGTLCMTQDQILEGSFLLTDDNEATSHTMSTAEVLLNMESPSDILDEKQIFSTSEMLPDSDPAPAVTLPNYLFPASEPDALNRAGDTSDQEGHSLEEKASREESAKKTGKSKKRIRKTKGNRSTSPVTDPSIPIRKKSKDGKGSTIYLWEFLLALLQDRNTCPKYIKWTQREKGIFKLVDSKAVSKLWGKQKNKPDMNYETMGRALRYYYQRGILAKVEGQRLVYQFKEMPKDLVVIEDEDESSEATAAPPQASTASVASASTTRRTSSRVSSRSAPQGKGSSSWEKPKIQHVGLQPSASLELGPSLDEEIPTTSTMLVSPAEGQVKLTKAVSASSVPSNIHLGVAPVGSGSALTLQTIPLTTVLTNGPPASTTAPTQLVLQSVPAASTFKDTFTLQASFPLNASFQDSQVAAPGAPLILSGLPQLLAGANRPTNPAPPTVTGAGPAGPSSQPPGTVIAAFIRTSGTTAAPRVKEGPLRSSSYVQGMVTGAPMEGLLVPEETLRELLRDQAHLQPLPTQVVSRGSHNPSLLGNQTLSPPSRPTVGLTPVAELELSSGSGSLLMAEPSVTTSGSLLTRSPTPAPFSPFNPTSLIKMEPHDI
Sequence of ETV5 (P41161 whole entry): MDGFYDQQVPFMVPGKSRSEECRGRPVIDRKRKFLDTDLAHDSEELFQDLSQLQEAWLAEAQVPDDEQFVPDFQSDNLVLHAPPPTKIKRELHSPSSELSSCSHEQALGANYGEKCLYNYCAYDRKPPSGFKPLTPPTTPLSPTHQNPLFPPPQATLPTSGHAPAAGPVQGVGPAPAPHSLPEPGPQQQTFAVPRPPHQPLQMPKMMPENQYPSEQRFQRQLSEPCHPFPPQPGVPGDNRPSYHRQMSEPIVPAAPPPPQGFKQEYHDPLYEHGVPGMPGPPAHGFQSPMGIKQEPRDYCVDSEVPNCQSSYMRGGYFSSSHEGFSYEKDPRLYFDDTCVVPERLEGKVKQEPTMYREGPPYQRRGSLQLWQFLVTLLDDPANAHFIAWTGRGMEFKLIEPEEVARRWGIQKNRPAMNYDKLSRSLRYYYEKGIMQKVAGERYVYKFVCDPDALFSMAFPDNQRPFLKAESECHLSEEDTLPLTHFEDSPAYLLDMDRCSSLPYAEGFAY

Q: Which binding signal (FEV) does the source give for TAATTG here?
A: Its binding signal is 1.32 fold enrichment (6-mer frequency, TF over GST control).

Q: What about the binding signal (ETV5) of the same sequence?
A: The binding signal was 1.4 fold enrichment (6-mer frequency, TF over GST control).

Q: What about the binding signal (HSF1) of the same sequence?
A: The binding signal was 1.42 fold enrichment (6-mer frequency, TF over GST control).

Q: And the binding signal (SPIC)?
A: The binding signal was 1.31 fold enrichment (6-mer frequency, TF over GST control).

Q: And the binding signal (ELF4)?
A: The binding signal was 1.36 fold enrichment (6-mer frequency, TF over GST control).

Q: And the binding signal (ELK4)?
A: The binding signal was 1.35 fold enrichment (6-mer frequency, TF over GST control).

Q: And the binding signal (ETV2)?
A: Its binding signal is 1.44 fold enrichment (6-mer frequency, TF over GST control).

Q: What about the binding signal (ELF3) of the same sequence?
A: The binding signal was 1.49 fold enrichment (6-mer frequency, TF over GST control).

Q: And the binding signal (CRX)?
A: The binding signal was 1.82 fold enrichment (6-mer frequency, TF over GST control).

Q: What about the binding signal (ETV1) of the same sequence?
A: Its binding signal is 1.35 fold enrichment (6-mer frequency, TF over GST control).

Q: What about the binding signal (ERF) of the same sequence?
A: The binding signal was 1.35 fold enrichment (6-mer frequency, TF over GST control).

Q: And the binding signal (ETV3L)?
A: Its binding signal is 1.37 fold enrichment (6-mer frequency, TF over GST control).

Q: And the binding signal (ETS2)?
A: Its binding signal is 1.42 fold enrichment (6-mer frequency, TF over GST control).

Q: What about the binding signal (SPDEF) of the same sequence?
A: The binding signal was 1.22 fold enrichment (6-mer frequency, TF over GST control).

Q: What about the binding signal (ETV7) of the same sequence?
A: Its binding signal is 1.44 fold enrichment (6-mer frequency, TF over GST control).

Q: What about the binding signal (ELF5) of the same sequence?
A: Its binding signal is 1.37 fold enrichment (6-mer frequency, TF over GST control).

Q: What about the binding signal (ETV3) of the same sequence?
A: The binding signal was 1.34 fold enrichment (6-mer frequency, TF over GST control).

Q: And the binding signal (ETV6)?
A: Its binding signal is 1.42 fold enrichment (6-mer frequency, TF over GST control).
